Several values for one entry are separate records, joined by “and”; a condition that tells them apart may be missing. Identical values can stand only once. Compounds without any hit were thinned out: in the full panel of roughly 83,000, 20% have a hit.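 Cells were grown in 96-well plates and exposed to the test compound at a single concentration for 48 hours; results are reported as percent growth, with values below 10 considered active.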 A number with no mark means an inactive call. Activity calls are given as the source filed them.

For this test, the system named is MDA-MB-468 breast. The test can be described thus: NCI-60 one-dose screen, 48 h (100 = growth as untreated, 0 = no growth, -100 = all killed). As to conditions: 10 µM unless noted.
On to `COc1ccc(CCN2CC=Cn3c2nc2ccccc2c3=O)cc1`, for which the growth is -0.686% (active). Turning to `Brc1ccc(SSc2ccc(Br)cc2)cc1`, the growth was 87%.

For `Cc1cc2nc3c4cc(O)ccc4n(CCN(C)C)c3nc2cc1C`, the growth is -38.4% (active). On to `COC(=O)C(=[N+]=[N-])C(=O)c1ccc([N+](=O)[O-])o1`, for which the growth is 81.7%.

On to `O=C1Nc2ccc(C(=O)O)cc2/C1=N/c1nnc(Sc2ccccc2)s1`, for which the growth was 105%. For the compound `O=S(Cc1ccccc1)/C(=C/NC(=S)Nc1cc(Cl)ccc1Cl)c1ccccc1` (stereo not given), the growth was 106%.

Take `COc1cccc(-c2nn(-c3ccccc3)cc2-c2ccnc(NCCCNS(=O)(=O)c3ccc(Br)cc3)c2)c1`: the growth is 35.5%.

Take `CCN(CC)CCN1CC(=O)Nc2cc(Cl)ccc21`: the growth is 98.7%. For `COc1c(C(=O)Nc2ccc(C)c(Br)c2)ccc2ccccc12` the value was 87.9%; for `O=S(=O)(NCCNc1cc(-c2cn(-c3ccccc3)nc2-c2cccc(O)c2)ccn1)c1cccc(F)c1`, 15.2%. Consider `O=C(N/N=C\c1ccc(-c2ccc(Br)cc2)o1)c1cc2oc(-c3cccc(C(F)(F)F)c3)cc2[nH]1`, for which the growth was 126%. For the compound `COc1cc(CNC(=O)CCCC/C=C/C(C)C)ccc1O`, the growth was 94.6% and 98.5%. Regarding `NC(=O)c1c(NC(=O)c2ccc(Cl)cc2)sc2c1CCC(=O)C2`, the growth was 88.5%.

For the compound `CC1(C)CC[C@]2(C(=O)O)CC[C@]3(C)C(=CC[C@@H]4[C@@]5(C)C/C(=C/O)C(=O)C(C)(C)[C@@H]5CC[C@]43C)[C@@H]2C1`, the growth is 77.3%. Consider `CCCCCS(=O)(=O)Nc1ccc(C(=O)O)cc1`, for which the growth is 104%.

Regarding `C(=N\Nc1nc(N/N=C/c2ccc3c(c2)OCO3)nc(N2CCCCC2)n1)/c1ccc2c(c1)OCO2`, the growth is 81.6%. In the case of `CCOC(=O)Cc1cnn(C)c1NC(=O)c1ccc(Cl)cc1NC(C)=O`, the growth was 89.9%. As for `O=c1c2sc3ncc(Cl)cc3c2nnn1-c1cccc(Cl)c1`, the growth is 97.3%. As to `CCS(=O)(=O)Nc1cccc(Nc2c3cccc(C)c3nc3c(C)cccc23)c1OC`, the growth is 37.7%. As for `Cn1c([N+](=O)[O-])cnc1/C=C1\Oc2ccc(Br)cc2C1=O`, the growth is 13.1%. Consider `Cc1ccc(-n2cc(/C=N/NC(=O)c3ccncc3)c(-c3ccc(S(C)(=O)=O)cc3)n2)cc1`, for which the growth was 100%.

Turning to `O=C(Cc1csc2nc(-c3ccc(Cl)cc3)cn12)N/N=C/c1ccccc1O`, the growth was 56.7%. Consider `COC(=O)c1ccc(NC2=C(Cl)C(=O)c3nc(C)ccc3C2=O)cc1`, for which the growth is 56%.

Take `Nc1c(C(=O)Nc2ccccc2F)sc2nc3c(cc12)C(=O)CCC3`: the growth is -15.2% (active). `CCCCCCCCCCC(C[N+](C)(C)C/C=C/c1ccccc1)C(O)c1ccccc1` (stereo not given): the growth is -69.4% (active).

As to `C/C(=N\NC(=S)N1CCCCC1)c1ccccn1`, the growth was -27.4% (active). The figure for `C=C(CN1CC=CCC1)[C@@H]1CC[C@]2(CO)CC[C@]3(C)[C@H](CC[C@@H]4[C@@]5(C)CC[C@H](O)C(C)(C)[C@@H]5CC[C@]43C)[C@@H]12` is 89.2%; for `N/N=C(\C(=N\N)c1ccccc1)c1ccccc1` it is 94%; for `O=c1sc2ncnc3ncn1c32` it is 8.83% (active).

Consider `COc1cc(-c2nn(-c3cccc(NC(=O)c4ccc(N5CCOCC5)c(C(F)(F)F)c4)c3)cc2-c2ccncc2)ccc1Cl`, for which the growth was -37.8% (active).

As for `COc1ccc(OC)c2c1[nH]c(=O)c1c3ccccc3cn21`, the growth was -23.3% (active). For `COc1ccc(NC(=O)CSc2oc(-c3ccccc3)nc2S(=O)(=O)c2ccc(Cl)cc2)c(OC)c1`, the growth was 57.8%.

With `Cc1oc2nc[nH]c(=O)c2c1C(=O)/C=C/c1ccc(Cl)cc1Cl`, the growth is 86.7%. In the case of `O=C1C=C(Nc2ccccc2)c2ccccc2C1=O`, the growth is 78% and 76.9%. Turning to `COc1ccc(/C(=C/c2ccc3ccccc3c2)c2nn[nH]n2)cc1OC`, the growth is 60.2%.

`CN(C)CCOc1ccc(/C(=C(/CCCl)c2ccccc2)c2ccccc2)cc1`: the growth was -57.1% (active).

As for `O=C(Nc1ccc(CN2CCc3nc4cc(O)c(O)cc4cc32)cc1)c1ccc(Cl)c(Cl)c1`, the growth was 97.4%. On to `CNCCN(C)c1ccc(Nc2cc(NC3CC3)n3ncc(C#N)c3n2)cc1NC(C)=O`, for which the growth is -54.5% (active).

On to `COc1ccc(C2=NN(C(C)=O)C(c3c(C)nn(-c4ccccc4)c3N3CCOCC3)C2)cc1` (stereo not given), for which the growth was 92.6%.

Take `COc1ccc(OC)c(NC(=O)CCCCCCNC(=O)C(O)(O)C(F)(F)F)c1`: the growth was 22.6%.

The record behind these values is PubChem BioAssay (NCI).
